Data as given in the supplement of paper PMC10338343.
± gives the standard deviation.

tested on: MILI (PIWIL2) piRISC loaded with piRNA #1 (26 nt); experiment: pre-steady-state target cleavage rate (min^-1); guide: piRNA #1 5'p-UGAGGUAGUAGGUUGUAUAGUAUCCA; MIWI and MILI are mouse PIWI proteins and EfPiwi is from a freshwater sponge; tags in brackets are library labels; higher = faster piRNA-guided slicing of the target; details: auxiliary factor: 500 nM mouse GTSF1
Method in brief: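 At 33 °C in HEPES–potassium acetate buffer, a transcribed, DNA-blocked target RNA library […] was exposed for 0–8 or 0–960 min to 1 nM active affinity-purified piRISC carrying a single synthetic guide, with or without 500 nM GTSF1 partner protein. Uncleaved targets were sequenced and normalised to depth and to weakly complementary targets. With three trials pooled and k3 capped at 0.0001 min^-1, a burst-and-steady-state fit produced the pre-steady-state cleavage rate.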
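Note: 1 nM active piRISC with 0.1 nM target library at 33 °C single turnover.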

| Sequence | pre-steady-state target cleavage rate |
| --- | --- |
| GGAGACCAUACUAUACAACCUACUACAUCA | 0.0875 ± 0.011 |
| GGAGACCUAACUUUACAACCUACUACCUGA | 0.0891 ± 0.041 |
| GGAGACCUAUGUAUACAACCUACCUACCUCA | 0.0358 ± 0.0076 |
| GGAGACCUAUGUAGACAACCUACUACCUCA | 0.0173 ± 0.0042 |
| GGAGACCUUACUAUACAACCGACUACCUCA | 0.00424 ± 0.0031 |
| GGAGACCUAUGUAUACAACCGUACUACCUCA | 0.00758 ± 0.0041 |
| GGAGACCUAUCUAUACAAGGUACUACCUCA | 0.0563 ± 0.0083 |
| GGAGACCUAUGAUAUGUUGCUACUCCCUCA | < 0.0001 |
| GGAGACCUAUGAUAACAACCCACUACCUCA | 0.00347 ± 0.0029 |
| GGAGACCUUACUAUACAACCUACAUACCUCA | 0.157 ± 0.011 |
| GGAGACCUAUGAUAACAACCUACUAACCUCA | 0.00664 ± 0.002 |
| GGAGACCUAACUAUACUUCCUACUACCUCA | 0.054 ± 0.011 |
| GGAGACCUAUGAUUACAACGUACAACCUCA | 0.00532 ± 0.0027 |
| GGAGACCUAUGUAUACAACCUACUGCCUCA | 0.0511 ± 0.0081 |
| GGAGUGGAUACUAUACAACCAACUACGUCA | 0.00435 ± 0.0018 |
| GGAGACCUAUGAUAUGUACCUACUAACUCA | < 0.0001 |
| GGAGACCUAACUAUACAACCUACUUCCACA | 0.0458 ± 0.022 |
| GGAGACCUAUGUAUUCAACCUACAACCUCA | 0.0352 ± 0.0064 |
| GGAGACCAUACUAUAGUUCCUACUACCUCA | 0.156 ± 0.019 |
| GGAGACCUUACUAUACAACCAUACUACCUCA | 0.0055 ± 0.0037 |

| Sequence | pre-steady-state target cleavage rate |
| --- | --- |
| GGAGACCUUACUAUACUAGCUACUACCUCA | 0.171 ± 0.012 |
| GGAGACCUAUCUUAUCAACCUACUACCUCA | 0.0106 ± 0.0025 |
| GGAGACCUUAGUAUACAACCUACUACGUCA | 0.0155 ± 0.0047 |
| GGAGACGAUACUUUUCAACCUACUACCUCA | 0.171 ± 0.011 |
| GGAGACCUAUGUAUACAACCUACAUCCUCA | 0.00671 ± 0.0026 |
| GGAGACCUAACUAAACAUCCUACUACCUCA | 0.216 ± 0.036 |
| GGAGACCUAUGAAUACAACCUACGUACCUCA | 0.00396 ± 0.0023 |
| GGAGACCUUACUAUACAACCUACAUCCUCA | 0.0472 ± 0.0095 |
| GGAGACCUAUGAAUAACAACCUACUACCUCA | 0.00368 ± 0.0026 |
| GGAGAGGAUACUAUACAACCUACAUGCUCA | 0.00576 ± 0.003 |
| GGAGACCAUUCUAUACUACCUACUACCUCA | 0.111 ± 0.013 |
| GGAGACCUAUGUAUACAACCUACUAGCCUCA | 0.0572 ± 0.013 |
| GGAGACCUAUGAAUACAUCCUACUAGCUCA | 0.00797 ± 0.0028 |
| GGAGACCUAUGUCUACAACCUACUACCUCA | 0.0245 ± 0.004 |
| GGAGACCUAUCUAUACUACCUACUUCCUCA | 0.0634 ± 0.01 |
| GGAGAGGAUACUUUACUACCUACUACCUCA | 0.161 ± 0.011 |
| GGAGACCUAACUAUAGAACCUACUACCUGA | 0.0124 ± 0.008 |
| GGAGACCUAUCUAAACAUCCUACUACCUCA | 0.116 ± 0.015 |
| GGAGAGGAUACUAUAGAACCUACUUCCUCA | 0.00501 ± 0.0029 |
| GGAGACCUAUGUUUACAACCUACAACCUCA | 0.0131 ± 0.0031 |
